Screens deposited in PubChem by several laboratories.
A selection: hits, their analogues and other compounds. The true share with any hit is near 27%.
sEH act: soluble epoxide hydrolase activators, primary screen, biochemical, human sEH; activation, % at 2 µM; hit rate 0.04% among 91,000; AID 717, 2007; Bifunctional epoxide hydrolase 2 (Homo sapiens), P34913; purified human sEH enzymatic activity, activator screen; in the data active = activation above about 37%
CYP2C9 act: human CYP2C9 activators, primary screen, biochemical, luminescence | hit rate 1.4% among 96,000 | Cytochrome P450 2C9 (Homo sapiens), P11712 | activation factor at 5 µM | recombinant CYP2C9, luciferin-H conversion; hits give high values; factor 1 = untreated enzyme, 0 = blocked;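 active = activation factor of 2 or more for CYP2C9 at a 5 µM dose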
Target sequence (P11712 whole entry, looked up): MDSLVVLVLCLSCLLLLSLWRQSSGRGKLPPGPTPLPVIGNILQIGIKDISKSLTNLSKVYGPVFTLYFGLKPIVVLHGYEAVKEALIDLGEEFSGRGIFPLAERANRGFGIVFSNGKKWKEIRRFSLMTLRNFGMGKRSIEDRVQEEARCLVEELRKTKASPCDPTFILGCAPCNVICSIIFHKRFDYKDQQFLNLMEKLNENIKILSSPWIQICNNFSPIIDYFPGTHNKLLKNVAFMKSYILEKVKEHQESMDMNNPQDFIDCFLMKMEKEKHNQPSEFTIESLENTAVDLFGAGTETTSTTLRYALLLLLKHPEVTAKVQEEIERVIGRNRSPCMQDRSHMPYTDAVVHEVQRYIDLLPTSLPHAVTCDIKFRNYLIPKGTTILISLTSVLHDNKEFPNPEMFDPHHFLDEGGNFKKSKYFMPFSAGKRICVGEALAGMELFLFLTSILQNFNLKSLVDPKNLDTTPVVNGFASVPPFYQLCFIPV
CYP2C19 inh: blockers of cytochrome P450 2C19 activity – biochemical, luminescence, ADME assay, primary screen; P33261; CYP2C19 Supersomes, luciferin-H EGE luminescence, 30 min; inhibition, % at 5 µM; hit rate 21% among 96,000; AID 778, 2007;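 active = CYP2C19 inhibition above a set limit at 5 µM in the primary screen, cut at about 50% in these data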
CYP2C19 act: human CYP2C19 activators, primary screen, biochemical, luminescence. Cytochrome P450 2C19 (Homo sapiens), P33261. recombinant CYP2C19, luciferin-H EGE luminescence; hits give high values; 0 = fully inhibited enzyme, 1 = untreated enzyme. activation factor at 5 µM. 96,000 tested, under 10 active. AID 1025, 2008;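 active = activation factor of at least 2 at 5 µM in the primary screen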
sEH inh: soluble epoxide hydrolase inhibitors, primary screen, biochemical, human sEH; recombinant human sEH enzymatic activity assay; inhibition, % at 2 µM; hit rate 0.34% among 91,000; in the data active = inhibition above about 80%
CYP2C9 inh: blockers of cytochrome P450 2C9 activity – biochemical, luminescence, ADME assay, primary screen; CYP2C9 Supersomes, luciferin-H conversion; inhibition, % at 5 µM; hit rate 20% among 96,000; AID 777, 2007;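 active = blocking of liver enzyme CYP2C9 beyond about 50% at 5 µM, limit read from the data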
Each line names hits and unclear results; the compound was inactive in the other large screens.

CC1(C)CC(=O)N(CC(=O)NCc2ccccc2)c2ccccc2S1(=O)=O	CYP2C19 inh 69.3
CCOC(=O)c1c(NC(=O)c2ccco2)sc(C(=O)N2CCCC2)c1C	CYP2C9 inh 56.2
O=C(Nc1ccncc1)c1cccs1	CYP2C9 inh 52
CCOc1ccccc1N1CCN(C(=O)C2c3ccccc3Oc3ccccc32)CC1	CYP2C19 inh 78, CYP2C9 inh 85
CCOc1c2ccc(C(=O)NCc3ccccc3OC)cc2nn1CC	none
CC(=O)NC(CC(=O)NCC(c1ccco1)N(C)C)c1ccccc1 (centres undefined)	none
CCCCN(CCCC)S(=O)(=O)c1ccc(OC)c2ncccc12	CYP2C9 inh 66.4 (no result: sEH act, sEH inh)
Cc1ccc(SC(C)C(=O)NCC(C)C)cc1 (centres undefined)	none
CCOC(=O)CNC(=O)CSc1nc2cccnc2n1C1CCCCC1	none
COc1cccc(OCCc2c(C)n[nH]c2C)c1	none
COC(=O)C1=C(C)N(CCc2ccc(OC)cc2)C(=O)C1	CYP2C19 inh 78
CCCN1Cc2cccc(C(=O)N3CCN(c4ccccc4)CC3)c2C1=O	CYP2C19 inh 50
O=C(NCCN1CCN(c2ccccc2)CC1)C1CCCN(S(=O)(=O)c2cnc[nH]2)C1 (centres undefined)	none
O=C(CCOc1ccccc1)NCC(c1ccco1)N1CCCCC1 (centres undefined)	CYP2C19 inh 66
COc1cccc(Oc2cnc(N)nc2-c2ccc(OC)cc2O)c1	CYP2C19 inh 76, CYP2C9 inh 79
COc1ccccc1NC(=O)CC1C(=O)NCCN1C(=O)Nc1ccccc1 (centres undefined)	none
Cc1cc(C(=O)CN2C(=O)CCC2=O)c(C)n1Cc1ccccc1	CYP2C19 inh 62.4
COc1ccc(-c2cnc(OC(C)(C)C)nc2OC(C)(C)C)cc1OC	none
O=C1NC(Nc2ccccn2)(C(F)(F)F)C(=O)N1c1ccc(F)cc1 (centres undefined)	none
CCOC(=O)C1(P(=O)(c2ccc(Cl)cc2)c2ccc(Cl)cc2)CCC1	CYP2C19 inh 80
CCCC(C)C(=O)Nc1ccc2c(c1)OCCO2 (centres undefined)	none
CCn1c(=O)cc(N2CCC3(CC2)OCCO3)[nH]c1=O	none
CSCCC(NC(=O)OC(C)(C)C)C(=O)NC(C(=O)NC(CC(C)C)C(N)=O)C(C)C (centres undefined)	none
CCOCCc1nnc(NC(=O)C(CC)c2ccccc2)s1 (centres undefined)	CYP2C19 inh 56, CYP2C9 inh 87
Cc1nn(Cc2ccccc2)c(C)c1C(=O)OCC(=O)c1cc(C)n(CC(F)(F)F)c1C	CYP2C19 inh 53.1
COc1ccc(C(c2nnnn2C2CCCC2)N2CCC(C)CC2)cc1 (centres undefined)	CYP2C19 inh 82, CYP2C9 inh 69
O=S(Cc1ccccc1)CC(O)(c1ccc(Cl)cc1)c1ccc(Cl)cc1 (centres undefined)	CYP2C19 inh 85
COc1cc2c(C#N)c(N3CCN(C)CC3)nc(N)c2c(N)n1	none
CCCC(c1nnnn1C1CCCC1)N1CCN(c2ccccc2F)CC1 (centres undefined)	CYP2C19 inh 79.5, CYP2C9 inh 97.2
Cc1cc(NC(=O)CSc2nccn2-c2ccc(Cl)cc2)no1	CYP2C19 inh 81, CYP2C9 inh 54
CC(NC(=O)C(c1ccccc1)c1ccccc1)C(=O)O (centres undefined)	none (no result: sEH act, sEH inh)
N#Cc1c(NC(=O)CSc2nnc(-c3ccco3)n2-c2ccccc2)sc2c1CCC2	none
CCC(Sc1nc2ccccc2c(=O)n1CCN1CCOCC1)C(=O)NCc1cccnc1 (centres undefined)	CYP2C9 inh 78
COc1ccc(C(c2nnnn2CC2CCCO2)N2CCN(c3cccc(C)c3C)CC2)cc1 (centres undefined)	CYP2C9 inh 66
O=C(O)c1ccc2c(c1)C(=O)N(Cc1ccccc1)C2=O	none
O=C1C2CC=C(Cl)CC2C(=O)N1CC1OCCc2ccccc21 (centres undefined)	CYP2C19 inh 74, CYP2C9 inh 55
CNC(=O)CN(C)S(=O)(=O)c1ccc(OC)c(Cl)c1	none
CCCc1ccccc1OCCNC(C)=O	none
CCn1c(-c2ccccc2)ccc(C#N)c1=O	none
COc1ccc(C2CC(=O)c3cnc(N4CCN(Cc5ccccc5)CC4)nc3C2)cc1 (centres undefined)	CYP2C19 inh 79.6, CYP2C9 inh 94.4
CC(C)(C)NS(=O)(=O)c1ccc(CCC(=O)Nc2ccc3c(c2)OCO3)cc1	CYP2C19 inh 58, CYP2C9 inh 94
CCn1c(SCC(=O)Nc2sc3c(c2C#N)CCC(C(C)(C)C)C3)nnc1-c1ccco1 (centres undefined)	none
CCCc1cc(=O)[nH]c(SCc2ccccc2Cl)n1	CYP2C19 inh 50, CYP2C9 inh 72
Cc1ccc(C(=O)CCC2CCCCC2=O)cc1 (centres undefined)	CYP2C19 inh 83.8
C=CCSc1ncccc1C(=O)NCc1ccccc1	CYP2C19 inh 88
C=C(C)COc1ccc(-c2n[nH]c(C)c2-c2ccc(Br)cc2)c(O)c1	CYP2C9 inh 57
CC(C(=O)N1CCOCC1)(c1ccccc1)c1ccccc1	CYP2C19 inh 93.5
C=CCSC1=C(C#N)C(c2cccc(OC)c2)CC(=O)N1 (centres undefined)	CYP2C19 inh 52
C=CCOc1ccc(CNn2c(C)n[nH]c2=S)cc1OC	CYP2C19 inh 61
CCCc1cc2c(cc1NS(=O)(=O)c1ccc(CCNC(C)=O)cc1)OCO2	CYP2C19 inh 78
CCN(C(=O)c1c(-c2ccccc2)noc1C)c1ccccc1	none
C=C(C)c1ccc(C(C)(C)NC(=O)NCc2ccco2)cc1	CYP2C19 inh 90, CYP2C9 inh 81
Nc1cc(N)nc(SCC(=O)Nc2ccc(Br)cc2Cl)n1	CYP2C19 inh 74, CYP2C9 inh 56 (no result: sEH act, sEH inh)
C=CCSc1nnc(-c2cc3c(C(F)(F)F)nn(C)c3s2)n1C	none
C/C(=N\OCC(=O)N/N=C/c1ccccc1)c1cccs1	CYP2C19 inh 82.1
CCCCCn1c(SCC(=O)OCC)nc2cc(C(=O)NCc3ccco3)ccc2c1=O	none
COC(=O)c1c(CSc2ccc(C)c(C)c2)noc1C(=O)NCc1ccc(OC)cc1	CYP2C19 inh 65.0, CYP2C9 inh 75.4
CCC(C)(C)n1nnnc1C(c1ccc2ncccc2c1)N1CCN(c2nc3ccccc3s2)CC1 (centres undefined)	CYP2C9 inh 88
CCCn1c(N)c(Sc2ccc(Cl)cc2)c(=O)n(CCC)c1=O	CYP2C19 inh 90, CYP2C9 inh 58
CCOC(=O)CNC(=O)CSc1nnc(-c2ccccc2OC)n1CC	none
Cc1ccc(N2C(=O)CC(Sc3nc4ccccc4o3)C2=O)cc1Cl (centres undefined)	none
CCn1c(SCC(=O)O)nnc1C1CCCCC1	none
CCc1ccc(NC(=O)Cn2c(=O)n(CCCC(=O)NCc3ccco3)c(=O)c3ccccc32)cc1	none
COc1ccc(CNC(=O)C(c2ccncc2)N(C(=O)Cc2cccs2)c2cccc(C)c2)cc1 (centres undefined)	CYP2C19 inh 70
CCCc1cc(=O)[nH]c(SCC(=O)CSc2nc(CCC)cc(=O)[nH]2)n1	CYP2C9 inh 70 (no result: sEH act, sEH inh)
CC(CN1CCCCC1)OC(=O)c1ccc(Cl)cc1 (centres undefined)	none
CC(C)[C@H](NC(=O)OC(C)(C)C)C(=O)N/N=C/c1cccc2nccnc12	none
CCC(=O)Nc1ccc(Cl)c(NC(=O)C(C)C)c1	none
